Laboratory results from PubChem BioAssay (Tox21).
Results filed as inconclusive are left out. Activity calls are given as the source filed them. Unless noted, calls come from the whole dose curve; as a rule, active = well fitted curve in the direction sought with a large enough effect in the repeat runs; inconclusive = weak or mixed curves; inactive = no such curve, though single readings can be large; an effect the other way counts as inactive or inconclusive.

Key:
[1] = qHTS assay to identify small molecule antagonists of the estrogen receptor alpha (ER-alpha) signaling pathway using the BG1 cell line in the presence of 0.1 nM 17-beta-estradiol - cell viability counter screen (AID 1259241); note: nearly all actives have a fitted effect of over 40% in size; note: potency is the fitted concentration of half-maximal effect
Method in brief: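 Estradiol-stimulated (0.1 nM) VM7Luc4E2 cells exposed to compounds 22 hr; viability measured by fluorescence of cleaved CellTiter-Fluor substrate after 30 min.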

[2] = qHTS assay to identify small molecule antagonists of the androgen receptor (AR) signaling pathway using the MDA cell line in the presence of 0.5 nM R1881 - cell viability counter screen (AID 1259242); note: nearly all actives have a fitted effect of over 45% in size
Method in brief: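 MDA-kb2 cells (MMTV-luciferase, AR/GR responsive) were treated with compounds plus 0.5 nM R1881 (final) for 16 hr at 37C, 0% CO2. Viability was then read in the same wells as live-cell protease fluorescence (CellTiter-Fluor, 30 min).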

[3] = target: Androgen receptor (Homo sapiens) (UniProt P10275); test: qHTS assay to identify small molecule antagonists of the androgen receptor (AR) signaling pathway using the MDA cell line in the presence of 0.5 nM R1881 (AID 1259243); note: nearly all actives have a fitted effect of over 50% in size; note: potency is the fitted concentration of half-maximal effect
Sequence of Androgen receptor (Homo sapiens) (P10275 whole entry, looked up): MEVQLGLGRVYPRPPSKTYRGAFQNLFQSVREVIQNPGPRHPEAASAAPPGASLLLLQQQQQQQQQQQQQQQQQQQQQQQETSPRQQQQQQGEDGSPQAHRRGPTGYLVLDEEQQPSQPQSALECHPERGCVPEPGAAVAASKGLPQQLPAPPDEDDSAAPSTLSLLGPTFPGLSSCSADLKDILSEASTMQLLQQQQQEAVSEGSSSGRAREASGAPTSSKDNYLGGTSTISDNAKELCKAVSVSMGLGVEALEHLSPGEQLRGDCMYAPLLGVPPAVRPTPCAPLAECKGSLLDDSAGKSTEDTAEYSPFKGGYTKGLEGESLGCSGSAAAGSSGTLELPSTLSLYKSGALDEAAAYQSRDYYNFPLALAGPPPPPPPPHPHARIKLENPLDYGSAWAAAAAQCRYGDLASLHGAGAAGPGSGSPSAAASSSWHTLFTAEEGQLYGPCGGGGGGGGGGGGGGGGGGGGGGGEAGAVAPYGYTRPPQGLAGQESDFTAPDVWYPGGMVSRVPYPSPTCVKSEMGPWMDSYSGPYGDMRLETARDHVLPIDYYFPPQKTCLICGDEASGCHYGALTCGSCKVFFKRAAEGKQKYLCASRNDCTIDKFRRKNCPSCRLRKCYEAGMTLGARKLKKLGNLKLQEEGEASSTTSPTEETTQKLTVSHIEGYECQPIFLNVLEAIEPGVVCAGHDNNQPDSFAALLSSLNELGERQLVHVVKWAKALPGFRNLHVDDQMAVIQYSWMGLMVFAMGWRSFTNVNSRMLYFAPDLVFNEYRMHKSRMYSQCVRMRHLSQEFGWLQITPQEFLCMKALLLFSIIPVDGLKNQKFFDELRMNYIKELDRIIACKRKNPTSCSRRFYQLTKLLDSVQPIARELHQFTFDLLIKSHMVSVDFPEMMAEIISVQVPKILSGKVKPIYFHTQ
Method in brief: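 MDA-kb2 cells (MMTV-luciferase, responsive to AR and GR) at 3,000/well, rested 5 h at 37C, 0% CO2, then given compounds plus 0.5 nM R1881 (final) for 16 hr. Luciferase read with ONE-Glo after 30 min at room temperature.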

[4] = qHTS assay to identify small molecule HDAC inhibitors (AID 1259364); note: top concentration of the series differs between compounds; nearly all actives have a fitted effect of over 45% in size
Method in brief: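 Wild-type HCT-116 cells, plated overnight at 37 C, exposed to compounds 2 hr at 37 C; luminogenic HDAC-Glo substrate then added 30 min at room temperature. Luminescence reports relative endogenous class I/II HDAC activity.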

[5] = qHTS assay to identify small molecule agonists of the sonic hedgehog signaling (Shh) pathway - cell viability counter screen (AID 1259366); note: nearly all actives have a fitted effect of over 50% in size
Method in brief: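 Same-well cytotoxicity read. Gli1-Luc reporter 3T3 cells; compounds 24hr, 37C/5% CO2; CellTiter-Fluor fluorescence.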

[6] = qHTS assay to identify small molecule antagonists of the sonic hedgehog signaling (Shh) pathway - cell viability counter screen (AID 1259367); note: nearly all actives have a fitted effect of over 55% in size
Method in brief: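 Cells: 3T3 Gli1-Luc, 2,000/well, 4 hr pre-incubation. Compounds in DMSO, then conditioned medium. Incubation 24 hr, 37C, 5% CO2. CellTiter-Fluor at 23 hr, 1 hr, fluorescence.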

[7] = qHTS assay to identify small molecule agonists of the sonic hedgehog signaling (Shh) pathway (AID 1259368; calls by dose curve;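 note: NIH/3T3-derived 3T3Gli1-Luc cells carrying a stable Gli1-driven firefly luciferase reporter; series mostly up to about 92 µM; nearly all actives have a fitted effect of over 15% in size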)
Method in brief: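 NIH/3T3-derived 3T3Gli1-Luc cells with stably integrated Gli1-driven firefly luciferase, 2,000 cells/well, compounds added after 4 hr. Incubated 24 hr at 37C, 5% CO2; luminescence read after 30 min with luciferase reagent at room temperature.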

[8] = target: Estrogen receptor beta (Homo sapiens) (UniProt Q92731); test: qHTS assay to identify small molecule agonists of the estrogen receptor beta (ER-beta) signaling pathway (AID 1259377; active = well fitted activation curve with a large enough effect in the signal ratio in the repeat runs, not every such curve was filed as active; the % refers to the signal ratio)
Sequence of Estrogen receptor beta (Homo sapiens) (Q92731 whole entry, looked up): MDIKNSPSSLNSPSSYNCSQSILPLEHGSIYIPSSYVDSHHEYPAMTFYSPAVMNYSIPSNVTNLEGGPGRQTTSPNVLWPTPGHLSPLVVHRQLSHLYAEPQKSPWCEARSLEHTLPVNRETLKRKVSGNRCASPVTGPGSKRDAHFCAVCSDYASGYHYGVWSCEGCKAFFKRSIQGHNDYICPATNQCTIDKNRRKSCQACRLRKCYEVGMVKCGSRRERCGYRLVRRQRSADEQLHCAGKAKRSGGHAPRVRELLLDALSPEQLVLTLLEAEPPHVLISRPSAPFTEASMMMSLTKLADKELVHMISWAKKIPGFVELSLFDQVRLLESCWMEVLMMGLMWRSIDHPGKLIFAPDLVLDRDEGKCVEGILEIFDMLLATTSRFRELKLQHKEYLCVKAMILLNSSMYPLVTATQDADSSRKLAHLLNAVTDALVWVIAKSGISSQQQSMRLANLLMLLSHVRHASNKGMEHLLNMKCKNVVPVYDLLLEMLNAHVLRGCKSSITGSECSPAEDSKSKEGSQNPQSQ
Method in brief: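 Read-out: beta-lactamase FRET fluorescence. Cell line: ER-beta-UAS-bla HEK293T in 2% charcoal-stripped FBS. Exposure: 16 hr at 37C. Substrate step: 2 h at room temperature.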

[9] = target: Estrogen receptor beta (Homo sapiens) (UniProt Q92731); test: qHTS assay to identify small molecule antagonists of the estrogen receptor beta (ER-beta) signaling pathway (AID 1259378; active = well fitted inhibition curve with a large enough effect in the signal ratio in the repeat runs, not every such curve was filed as active; the % refers to the signal ratio)
Method in brief: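 Antagonist mode: compounds added to beta-lactamase reporter HEK293T ER-beta-UAS cells stimulated with E2 (1nM final), 16 hr at 37C. LiveBLAzer B/G FRET substrate, 2 hours room temperature, fluorescence read-out.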

[10] = qHTS assay to identify small molecule agonists of the androgen receptor (AR) signaling pathway in the presence of an antagonist - cell viability counter screen (AID 1259379);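 note: MDA-kb2 human breast cancer cells carrying an MMTV luciferase reporter; series mostly up to about 92 µM; nearly all actives have a fitted effect of over 25% in size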
Method in brief: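 MDA-kb2 cells (MMTV-luciferase, AR/GR), 3,000/well, 5 h attachment, then 3.0 µM nilutamide (final) and compounds at 15 concentrations. Viability by CellTiter-Fluor fluorescence after 16 h at 37 °C, 0% CO2, in the reporter wells.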

[11] = qHTS assay to identify small molecule agonists of the estrogen receptor beta (ER-beta) signaling pathway - cell viability counter screen (AID 1259380); note: nearly all actives have a fitted effect of over 30% in size; note: potency is the fitted concentration of half-maximal effect
Method in brief: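 ER-beta-UAS-bla HEK293T cells in medium with 2% charcoal-stripped FBS, pre-incubated 6 hr, then treated 16 hr at 37C. Cytotoxicity read in the same wells by CellTiter-Glo luminescence after 30 min at room temperature.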

[12] = target: Androgen receptor (Homo sapiens) (UniProt P10275); test: qHTS assay to identify small molecule agonists of the androgen receptor (AR) signaling pathway in the presence of an antagonist (AID 1259381; calls by dose curve; note: nearly all actives have a fitted effect of over 15% in size; note: potency is the fitted concentration of half-maximal effect)
Method in brief: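 MDA-kb2 cells carrying MMTV-luciferase (AR/GR responsive), 3,000 cells/well, co-treated with 3.0 uM nilutamide final. Compounds at 15 concentrations, 16 hr at 37C without CO2. Luciferase luminescence read after 30 min with ONE-Glo.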

[13] = qHTS assay to identify small molecule antagonists of the estrogen receptor beta (ER-beta) signaling pathway - cell viability counter screen (AID 1259382);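 note: HEK293T cells carrying ER-beta-UAS-bla reporter stimulated with estradiol; series mostly up to about 92 µM; nearly all actives have a fitted effect of over 55% in size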
Method in brief: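 ER-beta-UAS-bla HEK293T cells in 2% charcoal-stripped FBS medium, treated with compound plus 1 nM 17-beta-estradiol for 16 h at 37C. Viability read by CellTiter-Glo luminescence after 30 min at room temperature in the same wells.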

[14] = qHTS assay to identify small molecule agonists or antagonists of the thyroid stimulating hormone receptor (TSHR) signaling pathway - wild type cell line counter screen (AID 1259384; calls by dose curve)
Method in brief: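 Counter screen in untransfected Hek293: compounds (15-point titration, triplicate) plus phosphodiesterase inhibitor Ro20-1724 added after 18 h plating; 30 min RT. Intracellular cAMP via competitive d2/cryptate immunoassay, 1 h incubation.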

[15] = target: Thyrotropin receptor (Homo sapiens) (UniProt P16473); test: qHTS assay to identify small molecule antagonists of the thyroid stimulating hormone receptor (TSHR) signaling pathway (AID 1259385; calls by dose curve; note: nearly all actives have a fitted effect of over 20% in size)
Sequence of Thyrotropin receptor (Homo sapiens) (P16473 whole entry, looked up): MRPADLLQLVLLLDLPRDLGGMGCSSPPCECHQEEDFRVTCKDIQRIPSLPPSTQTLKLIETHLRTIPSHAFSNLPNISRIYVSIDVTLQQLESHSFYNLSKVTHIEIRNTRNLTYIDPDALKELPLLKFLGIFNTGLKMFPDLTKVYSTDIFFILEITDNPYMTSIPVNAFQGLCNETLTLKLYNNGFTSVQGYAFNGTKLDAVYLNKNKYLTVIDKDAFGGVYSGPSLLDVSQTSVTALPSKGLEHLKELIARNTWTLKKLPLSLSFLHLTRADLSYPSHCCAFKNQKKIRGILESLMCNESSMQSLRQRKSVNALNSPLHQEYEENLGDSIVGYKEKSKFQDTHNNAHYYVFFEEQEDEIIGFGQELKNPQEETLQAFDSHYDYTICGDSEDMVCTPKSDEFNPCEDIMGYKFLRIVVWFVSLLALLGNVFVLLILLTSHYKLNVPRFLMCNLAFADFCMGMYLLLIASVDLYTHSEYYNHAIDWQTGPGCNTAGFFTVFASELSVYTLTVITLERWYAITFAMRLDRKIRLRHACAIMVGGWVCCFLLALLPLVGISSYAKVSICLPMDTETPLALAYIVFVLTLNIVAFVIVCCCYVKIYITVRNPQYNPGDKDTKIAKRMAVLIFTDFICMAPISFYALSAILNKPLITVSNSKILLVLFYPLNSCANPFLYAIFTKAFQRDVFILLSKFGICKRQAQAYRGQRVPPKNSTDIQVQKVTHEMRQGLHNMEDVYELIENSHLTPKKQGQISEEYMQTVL
Method in brief: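 Antagonist mode: compound-treated TSHR-expressing HEK293 cells were stimulated with 1.5 ng/mL TSH (final) in presence of Ro20-1724 for 30 min at RT. HTRF cAMP detection after 1 h; each compound tested at 15 concentrations, triplicate.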

[16] = target: Estrogen receptor (Homo sapiens) (UniProt P03372); test: qHTS assay to identify small molecule antagonists of the estrogen receptor alpha (ER-alpha) signaling pathway using the BG1 cell line in the presence of 0.1 nM 17-beta-estradiol (AID 1259244); note: nearly all actives have a fitted effect of over 50% in size; note: potency is the fitted concentration of half-maximal effect
Sequence of Estrogen receptor (Homo sapiens) (P03372 whole entry, looked up): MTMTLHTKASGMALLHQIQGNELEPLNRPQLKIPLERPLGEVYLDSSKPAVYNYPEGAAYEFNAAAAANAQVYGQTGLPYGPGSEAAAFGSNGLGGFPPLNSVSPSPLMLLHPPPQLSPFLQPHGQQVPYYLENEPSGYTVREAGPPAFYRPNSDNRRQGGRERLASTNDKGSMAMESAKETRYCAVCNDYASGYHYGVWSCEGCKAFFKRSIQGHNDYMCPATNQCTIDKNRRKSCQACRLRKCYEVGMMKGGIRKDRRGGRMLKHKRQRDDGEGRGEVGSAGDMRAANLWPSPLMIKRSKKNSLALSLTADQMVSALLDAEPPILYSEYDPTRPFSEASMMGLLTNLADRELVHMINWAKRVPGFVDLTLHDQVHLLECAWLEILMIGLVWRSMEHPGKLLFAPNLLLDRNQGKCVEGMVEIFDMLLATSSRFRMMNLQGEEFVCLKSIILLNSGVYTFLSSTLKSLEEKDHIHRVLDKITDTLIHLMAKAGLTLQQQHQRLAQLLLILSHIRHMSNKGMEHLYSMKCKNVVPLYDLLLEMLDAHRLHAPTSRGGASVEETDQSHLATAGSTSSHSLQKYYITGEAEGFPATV
Method in brief: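 VM7Luc4E2 cells (endogenous full-length ER-alpha, 4×ERE-luciferase), kept 5 days in phenol red-free, charcoal-stripped FBS medium; 4,000 cells/well. Compounds added with 0.1 nM (final) 17beta-estradiol, 22 hr at 37C; luminescence read with ONE-Glo after 30 min.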

[17] = qHTS assay to identify small molecule HDAC inhibitors - cell viability counter screen (AID 1259365); note: series mostly up to about 92 µM; nearly all actives have a fitted effect of over 50% in size
Method in brief: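 After overnight seeding at 1,500 cells per well, wild-type HCT-116 cultures took up compounds in DMSO for 2hr at 37 C. Viable cell content came from luminescence with CellTiter-Glo.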

[18] = qHTS assay to identify small molecule antagonists of the sonic hedgehog signaling (Shh) pathway (AID 1259369; calls by dose curve; note: nearly all actives have a fitted effect of over 45% in size; note: potency is the fitted concentration of half-maximal effect)
Method in brief: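 NIH/3T3-derived Gli1-Luc reporter cells plated 4 h, dosed with compound, then stimulated with conditioned medium for 24 h at 37 C. Firefly luciferase luminescence read after 30 min with detection reagent at room temperature.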

[19] = target: Estrogen receptor (Homo sapiens) (UniProt P03372); test: qHTS assay to identify small molecule agonists of the estrogen receptor alpha (ER-alpha) signaling pathway in the presence of an antagonist (AID 1259383; calls by dose curve; note: top concentration of the series differs between compounds; nearly all actives have a fitted effect of over 15% in size)
Method in brief: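 VM7Luc4E2 cells express endogenous full-length ER-alpha with an ERE-luciferase reporter and were hormone-deprived for 5 days. Compounds at 15 concentrations were added with 10.0nM ICI-182,780 for 22hr at 37C. Luminescence was read with ONE-Glo.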

[20] = qHTS assay to identify small molecule phospholipidosis (PLD) inducers (AID 1259344; active = well fitted curve in the direction sought with a large enough effect; an effect the other way counts as inactive or inconclusive)
Method in brief: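 Phospholipidosis is scored by imaging LipidTOX-stained pits in HepG2 cells exposed to compound for 24 h at 37 C; pit counts and integrated intensities per well and per cell serve as outputs.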
% is set by controls: 0 for no effect and ±100 for the full control effect.

C1=CCC2CC=CC2C1 (configuration not stated)
inactive: Potency [1] | Potency [2] | Potency [3] | Potency [4] | Potency [5] | Potency [6] | Potency [7] | Potency [8] | Potency [9] | Potency [10] | Potency [11] | Potency [12] | Potency [13] | Potency [14] | Potency [15]

Nc1ccc(F)cc1
inactive: Potency [1] | Potency [2] | Potency [3] | Potency [16] | Potency [4] | Potency [17] | Potency [5] | Potency [6] | Potency [7] | Potency [18] | Potency [11] | Potency [13] | Potency [19]

O=C(C(=O)c1ccco1)c1ccco1
inactive: Potency [1] | Potency [2] | Potency [3] | Potency [16] | Potency [4] | Potency [17] | Potency [5] | Potency [6] | Potency [18] | Potency [8] | Potency [9] | Potency [10] | Potency [11] | Potency [13] | Potency [19] | Potency [15]

COC(=O)C1=C(C)NC(C)=C(C(=O)OC(C)(C)CN(C)CCC(c2ccccc2)c2ccccc2)C1c1cccc([N+](=O)[O-])c1 (configuration not stated)
active: Potency [3] 26.6 µM
inactive: Potency [1] | Potency [2] | Potency [20] | Potency [4] | Potency [17] | Potency [5] | Potency [6] | Potency [7] | Potency [8] | Potency [12] | Potency [13] | Potency [19] | Potency [14] | Potency [15]

Nc1cccc2c(N)cccc12
inactive: Potency [2] | Potency [3] | Potency [20] | Potency [4] | Potency [17] | Potency [7] | Potency [10]
active: Potency [1] 27.3 µM | Potency [16] 20.5 µM | Potency [18] 5.45 µM | Potency [11] 4.86 µM | Potency [12] 54.5 µM

CCC(Cl)CC(Cl)C(Cl)C(Cl)C(Cl)C(C)Cl (configuration not stated)
inactive: activity change, negative = cytotoxicity [1] 0.764% [at 19 µM] | viability change, negative = cytotoxic [2] 0.388% [at 19 µM] | activity, negative = inhibition [3] 72.1% [at 19 µM] | activity change, negative = inhibition [16] 63.4% [at 19 µM] | activity change, negative = cytotoxicity [17] -3.08% [at 19 µM] | viability change, negative = cytotoxic [5] -0.751% [at 19 µM] | viability change, negative = cytotoxic [6] 0.145% [at 19 µM] | activity change, negative = inhibition [18] 58.5% [at 19 µM] | activity change, negative = cytotoxicity [10] 2.03% [at 19 µM] | activation [12] 4.69% [at 19 µM] | activity change, negative = cytotoxicity [13] -4.67% [at 19 µM] | cAMP activity change [14] 4.41% [at 18.9 µM, hits give high values] | activity change, negative = inhibition [15] -0.191% [at 19 µM]

O=S(=O)(Cl)c1c(Cl)cccc1Cl
inactive: Potency [1] | Potency [2] | Potency [3] | Potency [16] | Potency [4] | Potency [17] | Potency [6] | Potency [7] | Potency [8] | Potency [9] | Potency [10] | Potency [12] | Potency [13] | Potency [19] | Potency [14] | Potency [15]

CCCCOCCOC(=O)c1cccnc1
inactive: Potency [1] | Potency [2] | Potency [3] | Potency [16] | Potency [4] | Potency [17] | Potency [6] | Potency [7] | Potency [18] | Potency [8] | Potency [9] | Potency [10] | Potency [11] | Potency [12] | Potency [13] | Potency [14]

CC(=O)OCC(C)C
inactive: Potency [1] | Potency [2] | Potency [3] | Potency [16] | Potency [4] | Potency [17] | Potency [5] | Potency [6] | Potency [7] | Potency [18] | Potency [8] | Potency [9] | Potency [10] | Potency [12] | Potency [13] | Potency [19]
